Source: the supplement of paper PMC10849652
About 7,900 targets were measured; listed, in parts, are those with a hit and a random draw of the rest. About 0.6% of all pairs of compound and target were hits. Unmarked numbers belong to inactive results.

Sequence of UniProt Q9UKL6 (Q9UKL6 whole entry, looked up): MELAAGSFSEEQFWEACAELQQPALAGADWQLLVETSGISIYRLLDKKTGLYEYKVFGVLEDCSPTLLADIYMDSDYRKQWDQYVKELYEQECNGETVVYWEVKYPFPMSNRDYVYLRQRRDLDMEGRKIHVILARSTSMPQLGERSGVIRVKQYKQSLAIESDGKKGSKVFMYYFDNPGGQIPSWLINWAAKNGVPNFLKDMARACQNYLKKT
Sequence of UniProt Q8N4L2 (Q8N4L2 whole entry, looked up): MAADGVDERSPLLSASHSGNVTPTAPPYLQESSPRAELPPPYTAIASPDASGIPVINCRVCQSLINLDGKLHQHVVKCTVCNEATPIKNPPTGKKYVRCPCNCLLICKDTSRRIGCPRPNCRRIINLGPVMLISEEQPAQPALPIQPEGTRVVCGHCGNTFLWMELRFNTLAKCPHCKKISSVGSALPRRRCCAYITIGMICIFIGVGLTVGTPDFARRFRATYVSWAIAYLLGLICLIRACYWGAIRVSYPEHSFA
Sequence of UniProt P49642 (P49642 whole entry, looked up): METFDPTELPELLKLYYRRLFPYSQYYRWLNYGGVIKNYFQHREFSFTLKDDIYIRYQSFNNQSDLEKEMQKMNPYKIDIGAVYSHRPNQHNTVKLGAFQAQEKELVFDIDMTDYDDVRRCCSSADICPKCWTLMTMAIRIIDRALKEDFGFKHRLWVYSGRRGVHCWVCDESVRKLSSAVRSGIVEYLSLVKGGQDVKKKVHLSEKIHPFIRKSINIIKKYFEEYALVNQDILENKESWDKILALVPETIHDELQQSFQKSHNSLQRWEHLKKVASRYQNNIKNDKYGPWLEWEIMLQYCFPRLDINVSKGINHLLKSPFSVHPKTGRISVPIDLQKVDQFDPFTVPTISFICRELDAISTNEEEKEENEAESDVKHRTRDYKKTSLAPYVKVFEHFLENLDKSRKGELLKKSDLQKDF
Sequence of UniProt Q5VU43 (Q5VU43 whole entry, looked up): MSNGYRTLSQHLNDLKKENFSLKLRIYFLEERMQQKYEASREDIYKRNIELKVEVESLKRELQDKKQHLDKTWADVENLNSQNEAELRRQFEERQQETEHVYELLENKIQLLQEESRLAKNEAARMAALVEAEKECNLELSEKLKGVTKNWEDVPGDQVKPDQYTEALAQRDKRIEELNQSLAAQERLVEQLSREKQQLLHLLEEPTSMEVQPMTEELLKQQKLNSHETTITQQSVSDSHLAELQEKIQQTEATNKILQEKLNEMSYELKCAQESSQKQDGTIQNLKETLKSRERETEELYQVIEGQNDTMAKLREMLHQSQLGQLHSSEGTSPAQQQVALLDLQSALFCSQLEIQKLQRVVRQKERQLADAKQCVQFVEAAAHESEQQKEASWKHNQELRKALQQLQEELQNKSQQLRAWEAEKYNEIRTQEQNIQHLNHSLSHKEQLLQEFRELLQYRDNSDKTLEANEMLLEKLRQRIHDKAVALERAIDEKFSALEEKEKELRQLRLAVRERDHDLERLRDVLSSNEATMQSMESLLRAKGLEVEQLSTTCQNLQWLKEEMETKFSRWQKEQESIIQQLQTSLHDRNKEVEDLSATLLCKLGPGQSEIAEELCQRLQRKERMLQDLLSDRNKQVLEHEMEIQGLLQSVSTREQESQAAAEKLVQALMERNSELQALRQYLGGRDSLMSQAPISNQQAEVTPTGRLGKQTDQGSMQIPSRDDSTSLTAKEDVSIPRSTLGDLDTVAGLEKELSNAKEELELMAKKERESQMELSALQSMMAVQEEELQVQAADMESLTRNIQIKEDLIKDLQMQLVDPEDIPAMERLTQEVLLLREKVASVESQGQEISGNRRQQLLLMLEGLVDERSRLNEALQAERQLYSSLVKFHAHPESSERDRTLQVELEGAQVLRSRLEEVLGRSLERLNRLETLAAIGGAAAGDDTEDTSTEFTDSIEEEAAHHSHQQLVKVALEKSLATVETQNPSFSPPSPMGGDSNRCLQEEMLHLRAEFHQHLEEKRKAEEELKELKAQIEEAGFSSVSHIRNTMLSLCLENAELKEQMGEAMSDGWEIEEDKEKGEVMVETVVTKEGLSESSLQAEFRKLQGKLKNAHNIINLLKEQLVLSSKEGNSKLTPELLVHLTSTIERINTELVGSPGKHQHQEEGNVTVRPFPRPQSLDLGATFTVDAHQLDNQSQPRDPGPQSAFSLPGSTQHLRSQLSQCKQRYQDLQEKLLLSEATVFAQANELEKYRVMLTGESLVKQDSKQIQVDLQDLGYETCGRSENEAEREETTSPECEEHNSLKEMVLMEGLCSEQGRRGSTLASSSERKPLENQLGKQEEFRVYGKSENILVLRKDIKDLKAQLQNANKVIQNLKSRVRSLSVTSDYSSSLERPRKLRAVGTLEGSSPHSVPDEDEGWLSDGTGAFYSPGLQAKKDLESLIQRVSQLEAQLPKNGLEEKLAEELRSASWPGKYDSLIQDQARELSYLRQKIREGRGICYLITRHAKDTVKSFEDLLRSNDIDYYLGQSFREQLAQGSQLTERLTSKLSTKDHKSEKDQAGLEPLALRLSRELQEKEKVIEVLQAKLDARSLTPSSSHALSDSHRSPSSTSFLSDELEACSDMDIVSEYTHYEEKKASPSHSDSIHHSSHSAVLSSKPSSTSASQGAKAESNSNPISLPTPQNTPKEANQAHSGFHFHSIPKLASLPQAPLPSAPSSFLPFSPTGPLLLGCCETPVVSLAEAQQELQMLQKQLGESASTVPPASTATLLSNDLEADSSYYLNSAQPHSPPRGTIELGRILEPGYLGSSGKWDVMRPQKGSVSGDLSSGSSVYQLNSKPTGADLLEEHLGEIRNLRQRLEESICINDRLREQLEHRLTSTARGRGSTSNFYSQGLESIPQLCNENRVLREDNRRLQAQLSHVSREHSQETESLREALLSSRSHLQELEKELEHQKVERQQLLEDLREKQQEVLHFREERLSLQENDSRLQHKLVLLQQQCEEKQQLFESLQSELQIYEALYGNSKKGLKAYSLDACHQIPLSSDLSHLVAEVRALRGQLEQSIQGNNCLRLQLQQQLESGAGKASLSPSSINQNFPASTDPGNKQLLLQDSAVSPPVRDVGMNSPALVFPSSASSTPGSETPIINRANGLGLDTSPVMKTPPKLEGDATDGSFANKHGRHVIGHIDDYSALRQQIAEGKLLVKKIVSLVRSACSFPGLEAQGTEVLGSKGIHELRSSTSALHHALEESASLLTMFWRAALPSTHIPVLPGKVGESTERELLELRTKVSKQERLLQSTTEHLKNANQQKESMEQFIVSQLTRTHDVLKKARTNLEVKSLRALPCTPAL
Sequence of UniProt Q8N8N7 (Q8N8N7 whole entry, looked up): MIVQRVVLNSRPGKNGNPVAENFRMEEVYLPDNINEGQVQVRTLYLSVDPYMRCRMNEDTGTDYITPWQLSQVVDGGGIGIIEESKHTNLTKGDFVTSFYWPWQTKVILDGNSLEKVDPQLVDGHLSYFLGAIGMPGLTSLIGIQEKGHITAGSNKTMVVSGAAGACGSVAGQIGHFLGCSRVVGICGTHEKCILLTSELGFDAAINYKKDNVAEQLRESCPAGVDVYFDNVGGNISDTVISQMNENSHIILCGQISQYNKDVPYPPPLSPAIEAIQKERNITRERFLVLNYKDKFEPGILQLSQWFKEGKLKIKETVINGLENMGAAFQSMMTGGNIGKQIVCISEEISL
Sequence of UniProt Q6L8Q7 (Q6L8Q7 whole entry, looked up): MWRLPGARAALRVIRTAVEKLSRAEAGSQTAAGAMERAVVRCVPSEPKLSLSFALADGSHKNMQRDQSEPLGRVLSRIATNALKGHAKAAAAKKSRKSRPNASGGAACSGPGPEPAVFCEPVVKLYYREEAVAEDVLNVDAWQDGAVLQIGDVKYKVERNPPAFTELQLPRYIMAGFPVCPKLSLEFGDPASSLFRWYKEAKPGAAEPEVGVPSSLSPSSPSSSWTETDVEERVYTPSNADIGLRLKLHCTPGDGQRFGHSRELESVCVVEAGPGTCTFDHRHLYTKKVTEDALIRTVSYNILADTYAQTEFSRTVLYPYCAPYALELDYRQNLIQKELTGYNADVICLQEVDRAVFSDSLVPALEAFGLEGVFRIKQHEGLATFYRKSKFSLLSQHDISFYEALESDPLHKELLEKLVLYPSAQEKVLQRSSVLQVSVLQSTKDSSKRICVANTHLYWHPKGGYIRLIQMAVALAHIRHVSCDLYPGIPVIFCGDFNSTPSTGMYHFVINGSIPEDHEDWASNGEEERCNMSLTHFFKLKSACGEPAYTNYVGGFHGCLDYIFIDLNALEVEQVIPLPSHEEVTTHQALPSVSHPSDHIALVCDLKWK
Sequence of UniProt Q86T03 (Q86T03 whole entry, looked up): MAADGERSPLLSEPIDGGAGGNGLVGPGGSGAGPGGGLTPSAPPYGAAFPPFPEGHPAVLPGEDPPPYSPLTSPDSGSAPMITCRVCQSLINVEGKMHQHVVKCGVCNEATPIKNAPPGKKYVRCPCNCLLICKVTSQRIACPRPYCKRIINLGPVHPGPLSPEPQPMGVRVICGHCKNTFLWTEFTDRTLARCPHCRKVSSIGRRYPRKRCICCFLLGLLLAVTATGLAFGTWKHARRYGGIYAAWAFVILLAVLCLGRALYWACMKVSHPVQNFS
Sequence of UniProt Q9H814 (Q9H814 whole entry, looked up): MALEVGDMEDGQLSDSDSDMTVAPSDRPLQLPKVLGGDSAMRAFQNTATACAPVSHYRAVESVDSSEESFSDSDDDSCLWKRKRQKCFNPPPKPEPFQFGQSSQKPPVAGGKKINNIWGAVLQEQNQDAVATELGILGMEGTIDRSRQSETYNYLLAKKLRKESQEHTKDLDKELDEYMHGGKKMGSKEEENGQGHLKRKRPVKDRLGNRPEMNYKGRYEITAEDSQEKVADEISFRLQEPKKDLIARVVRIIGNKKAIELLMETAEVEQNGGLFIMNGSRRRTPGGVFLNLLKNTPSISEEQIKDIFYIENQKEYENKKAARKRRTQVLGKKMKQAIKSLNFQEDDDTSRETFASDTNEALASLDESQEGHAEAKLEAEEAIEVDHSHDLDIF

The targets below were run with CC1=NC(=CC=C1)C2=C(N=C(N2)C(C)(C)C)C3=CC4=NC=CN=C4C=C3 (assay: log2 fold change, soluble protein after heating vs DMSO (PISA); higher = thermal stabilisation; K562 cells, 10 uM, 30 min; active = over 0.2 and 3.5 SD of the protein, either way, in both replicates (recomputed)).
Outline: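 K562 cells at 2×10^6 cells/mL were treated with 10 μM compound for 30 min. Aliquots were heated for 3 min across 48°C-58°C, pooled, and extracted in PBS with 0.5% NP-40 at 4°C; soluble protein was the supernatant after 21,000xg for 90 min. Soluble protein was quantified by TMTpro 16plex LC-MS/MS with channel sums equalised, and reported as log2 fold change in thermal stability against DMSO controls, with values from duplicates.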
Target PRPF40A (UniProt O75400) has a log2 fold change of 0.018.
PHAX (UniProt Q9H814) was tested, and the log2 fold change was -0.043.
PDPK1 (UniProt O15530) was tested, and the log2 fold change was -0.007.
PDE4DIP isoform 4 (UniProt Q5VU43) gave a log2 fold change of -0.044.
PIR (UniProt O00625) gave a log2 fold change of -0.035.
PSMC2 (UniProt P35998) showed a log2 fold change of -0.069.
PEX16 isoform 2 (UniProt Q9Y5Y5) showed a log2 fold change of 0.146.
PLEKHM2 (UniProt Q8IWE5) was tested, and the log2 fold change was -0.011.
PRIM1 (UniProt P49642) was tested, and the log2 fold change was -0.004.
Target PRPF31 (UniProt Q8WWY3) has a log2 fold change of 0.067.
PCNT (UniProt O95613) gave a log2 fold change of -0.116.
Work on PTGR2 (UniProt Q8N8N7) yielded a log2 fold change of -0.056.
In the case of PSMC5 (UniProt P62195), the log2 fold change was -0.05.
For PRKCA (UniProt P17252), the log2 fold change was 0.007.
In the case of PRMT3 (UniProt O60678), the log2 fold change was 0.076.
PARN (UniProt O95453) gave a log2 fold change of 0.013.
PRKAA1 isoform 2 (UniProt Q13131) gave a log2 fold change of 0.02.
PJA2 (UniProt O43164) was tested, and the log2 fold change was -0.019.
In the case of PRPF3 (UniProt O43395), the log2 fold change was 0.117.
For PITRM1 isoform 2 (UniProt Q5JRX3), the log2 fold change was 0.073.
Work on PLA2G15 (UniProt Q8NCC3) yielded a log2 fold change of -0.026.
Target PIP4K2B (UniProt P78356) has a log2 fold change of 0.026.
PDE2A (UniProt O00408) was tested, and the log2 fold change was -0.019.
PIP4P2 (UniProt Q8N4L2) was tested, and the log2 fold change was -0.002.
For PRKCD (UniProt Q05655), the log2 fold change was -0.016.
Work on PLCB3 (UniProt Q01970) yielded a log2 fold change of 0.033.
Work on POLR2B (UniProt P30876) yielded a log2 fold change of 0.016.
Work on PPIL4 (UniProt Q8WUA2) yielded a log2 fold change of -0.007.
PCTP (UniProt Q9UKL6) showed a log2 fold change of 0.039.
Target PDE12 (UniProt Q6L8Q7) has a log2 fold change of 0.026.
Target PPP1R12A (UniProt O14974) has a log2 fold change of 0.045.
For PIP4P1 isoform 2 (UniProt Q86T03), the log2 fold change was 0.039.
Work on PDS5B (UniProt Q9NTI5) yielded a log2 fold change of 0.109.
PTGES3 (UniProt Q15185) gave a log2 fold change of 0.078.
PLBD2 (UniProt Q8NHP8) was tested, and the log2 fold change was -0.051.
With PRKAR1B (UniProt P31321) the log2 fold change was -0.057.
Work on PSMD2 (UniProt Q13200) yielded a log2 fold change of -0.064.
